# Reference: PubChem BioAssay AID485284 (NMMLSC, 2010)
# Potency and affinity values are given separately.
# Assay: inhibitors of CD8+ T cell–vesicle binding, dose response, mouse 2C CD8+ T cells, flow cytometry (AID 485284);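 further: drosophila derived vesicles carrying Ld MHC with QL9 peptide plus B7-1 and ICAM-1; vesicle binding seen as anti-B7-1 PE fluorescence on CD8 gated cells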
# Details: 2C mouse CD8+ T cell-exosome binding; at 45 µM (top of the series)
row,Structure (SMILES),"binding remaining, % of control [%]"
1,COc1ccc2c3c1OC1[C@H](O)CCC4[C@@H](C2)N(C)CC[C@]314 (stereo partly specified),230
2,COC(=O)C1=C(c2c(C)noc2C)C[C@@H]2CC[C@H]1N2C(=O)NCCOc1ccccc1Cl,124
3,Cc1sc2ncnc(NCC(C)(C)N3CCOCC3)c2c1C,133
4,O=C(Nc1ccc(Cl)cc1)O/N=C(\c1ccccc1)c1ccccn1,85.8
5,CC(C)(O)C(=O)Nc1ccc([N+](=O)[O-])c(C(F)(F)F)c1,166
6,COC(=O)C1=C(c2ccc(F)cc2F)C[C@@H]2CC[C@H]1N2C(=O)NCCNC(C)=O,107
